Reference: PubChem BioAssay AID1159580 (chemical genetic matrix, 2015)
“And” between values parts separate entries of the source, which are not always exact repeats. Equal values may be shown once. Hit rate of the full screen: of about 5,500 compounds, about 2,000 (36%) were called active. Inconclusive results (about 18%) are left out. No stated cut-off is given here; in the data, active means normalized growth mostly below about 0.91 (no sharp cut-off); inconclusive means no clear call, values can overlap the other calls; inactive means mostly above about 0.92. This is one part of the list.

Experiment: chemical genetic growth profiling, strain panel (AID 1159580);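 further: tested at 20 µM; growth read once vehicle control cultures reached saturation at 30 °C; 1 = growth at the plate median or of vehicle wells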
Settings: S. cerevisiae deletion strains, growth OD

Measured: normalized growth

CCOC(=O)C(Cc1ccc(O)cc1)NC(C)=O (stereo unspecified)
inactive: locus YAL013W, strain DEP1, stronger effect = lower value 0.99 | locus YAL021C, strain ccr4, stronger effect = lower value 1.01 | locus YAL026C, strain drs2, stronger effect = lower value 1.01 | locus YAL030W, strain snc1, stronger effect = lower value 1 | locus YBL061C, strain skt5, stronger effect = lower value 1.02 | locus YBR009C, strain hhf1, stronger effect = lower value 0.974 | locus YBR021W, strain FUR4, stronger effect = lower value 1.01 | locus YBR023C, strain chs3, stronger effect = lower value 1.01 | locus YBR171W, strain sec66, stronger effect = lower value 1.01 | locus YBR229C, strain ROT2, stronger effect = lower value 1.01 | locus YBR231C, strain swc5, stronger effect = lower value 1 | locus YBR279W, strain paf1, stronger effect = lower value 1 | locus YCL011C, strain gbp2, stronger effect = lower value 1 | locus YCL016C, strain dcc1, stronger effect = lower value 1 | locus YCL029C, strain bik1, stronger effect = lower value 0.999 | locus YCL069W, strain vba3, stronger effect = lower value 0.989 | locus YCR088W, strain abp1, stronger effect = lower value 1.01 | locus YDL005C, strain med2, stronger effect = lower value 1.02 | locus YDL035C, strain GPR1, stronger effect = lower value 1.02 | locus YDL040C, strain nat1, stronger effect = lower value 1.01 | locus YDL074C, strain BRE1, stronger effect = lower value 1.02 | locus YDL101C, strain DUN1, stronger effect = lower value 1.02 | locus YDL134C, strain PPH21, stronger effect = lower value 1 | locus YDL185W, strain tfp1, stronger effect = lower value 0.993 | locus YDL192W, strain arf1, stronger effect = lower value 0.996 | locus YDR001C, strain nth1, stronger effect = lower value 1.01 | locus YDR069C, strain doa4, stronger effect = lower value 0.998 | locus YDR101C, strain arx1, stronger effect = lower value 0.996 | locus YDR137W, strain rgp1, stronger effect = lower value 1.02 | locus YDR150W, strain NUM1, stronger effect = lower value 1.01 | locus YDR159W, strain sac3, stronger effect = lower value 0.985 | locus YDR162C, strain NBP2, stronger effect = lower value 1.02 | locus YDR195W, strain ref2 1.01 | locus YDR297W, strain sur2, stronger effect = lower value 1 | locus YDR318W, strain mcm21, stronger effect = lower value 1.01 | locus YDR334W, strain swr1, stronger effect = lower value 0.997 | locus YDR335W, strain msn5, stronger effect = lower value 1.01 | locus YDR388W, stronger effect = lower value 1.01 | locus YDR392W, strain spt3, stronger effect = lower value 1.03 | locus YDR502C, strain sam2, stronger effect = lower value 0.992 | locus YEL003W, strain gim4, stronger effect = lower value 1.01 | locus YEL037C, strain rad23, stronger effect = lower value 1 | locus YEL061C, strain CIN8 (second series), stronger effect = lower value 0.998 | locus YEL061C, strain CIN8, stronger effect = lower value 1.01 | locus YER015W, strain faa2, stronger effect = lower value 1 | locus YER016W, strain bim1, stronger effect = lower value 1.03 | locus YER110C, stronger effect = lower value 1.01 | locus YER111C, strain swi4, stronger effect = lower value 1.02 | locus YER155C, strain BEM2 (second series), stronger effect = lower value 1.04 | locus YER155C, strain BEM2, stronger effect = lower value 1 | locus YER167W, strain BCK2, stronger effect = lower value 1.02 | locus YFR010W, strain ubp6, stronger effect = lower value 0.987 | locus YGL078C, strain dbp3, stronger effect = lower value 0.993 | locus YGL086W, strain mad1, stronger effect = lower value 1 | locus YGL167C, strain pmr1, stronger effect = lower value 1.01 | locus YGL173C, strain kem1, stronger effect = lower value 1.01 | locus YGL227W, strain vid30, stronger effect = lower value 1 | locus YGL240W, strain doc1, stronger effect = lower value 1.03 | locus YGL248W, strain PDE1, stronger effect = lower value 1.01 | locus YGL253W, strain hxk2, stronger effect = lower value 1 | locus YGR078C, strain PAC10, stronger effect = lower value 1.02 | locus YGR135W, strain pre9, stronger effect = lower value 0.989 | locus YGR229C, strain SMI1, stronger effect = lower value 1.03 | locus YGR252W, strain gcn5, stronger effect = lower value 0.961 | locus YHR013C, strain ard1, stronger effect = lower value 1.03 | locus YHR027C, strain rpn1, stronger effect = lower value 1.01 | locus YHR030C, strain SLT2, stronger effect = lower value 1.02 and 0.974 | locus YHR079C, strain IRE1 (second series), stronger effect = lower value 1.01 | locus YHR079C, strain IRE1, stronger effect = lower value 0.984 | locus YHR094C, strain hxt1, stronger effect = lower value 1.01 | locus YHR129C, strain ARP1, stronger effect = lower value 1.01 | locus YHR142W, strain chs7, stronger effect = lower value 1.01 | locus YHR200W, strain rpn10, stronger effect = lower value 1.01 | locus YIL066C, strain RNR3, stronger effect = lower value 1.01 | locus YIL073C, strain SPO22, stronger effect = lower value 1 | locus YIL125W, strain kgd1, stronger effect = lower value 1 | locus YIR030C, strain dcg1, stronger effect = lower value 0.997 | locus YJL092W, strain hpr5, stronger effect = lower value 1 | locus YJL095W, strain BCK1 (second series), stronger effect = lower value 1.03 | locus YJL095W, strain BCK1, stronger effect = lower value 1.04 and 0.965 | locus YJL115W, strain asf1, stronger effect = lower value 0.999 | locus YJL129C, strain trk1, stronger effect = lower value 1.02 | locus YJL134W, strain LCB3, stronger effect = lower value 1.02 | locus YJL154C, strain vps35, stronger effect = lower value 1.01 | locus YJL164C, strain tpk1, stronger effect = lower value 1 | locus YJL166W, strain qcr8, stronger effect = lower value 0.995 | locus YJL168C, strain set2, stronger effect = lower value 1.01 | locus YJL187C, strain SWE1 (second series), stronger effect = lower value 1.02 | locus YJL187C, strain SWE1, stronger effect = lower value 1.01 | locus YJR043C, strain POL32, stronger effect = lower value 1.02 | locus YJR066W, strain TOR1, stronger effect = lower value 0.887
